Assay results from PubChem BioAssay AID1159580 (chemical genetic matrix, 2015).
About 2,000 (36%) of roughly 5,500 compounds were called active. Roughly 18% stayed inconclusive and do not appear here. The list shows a part of the results. A number with no mark means an inactive call. Rule as the data show it: active = normalized growth mostly below about 0.91 (no sharp cut-off); inconclusive = no clear call, values can overlap the other calls; inactive = mostly above about 0.92.

Assay: chemical genetic growth profiling, strain panel (AID 1159580);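 also: tested at 20 µM; growth read once vehicle control cultures reached saturation at 30 °C; 1 = growth at the plate median or of vehicle wells; lower values mean less growth of the strain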
Details: S. cerevisiae deletion strains, growth OD
[1] = locus YHR030C, strain SLT2, hits give low values
[2] = locus YHR079C, strain IRE1, hits give low values
[3] = locus YJL095W, strain BCK1, hits give low values
[4] = locus YJR066W, strain TOR1, hits give low values
[5] = locus YLR113W, strain HOG1, hits give low values
[6] = locus YNL183C, strain NPR1, hits give low values
[7] = locus YOR231W, strain MKK1, hits give low values
[8] = locus YPL256C, strain CLN2, hits give low values
[9] = locus YAL021C, strain ccr4, hits give low values
[10] = locus YAL026C, strain drs2, hits give low values
[11] = locus YAL030W, strain snc1, hits give low values
[12] = locus YBL061C, strain skt5, hits give low values
[13] = locus YBR009C, strain hhf1, hits give low values
[14] = locus YBR023C, strain chs3, hits give low values
[15] = locus YBR171W, strain sec66, hits give low values
[16] = locus YBR231C, strain swc5, hits give low values
[17] = locus YBR279W, strain paf1, hits give low values
[18] = locus YCL011C, strain gbp2, hits give low values
[19] = locus YCL016C, strain dcc1, hits give low values
[20] = locus YCL069W, strain vba3, hits give low values
[21] = locus YCR088W, strain abp1, hits give low values
[22] = locus YDL005C, strain med2, hits give low values
[23] = locus YDL040C, strain nat1, hits give low values
[24] = locus YDR001C, strain nth1, hits give low values
[25] = locus YDR069C, strain doa4, hits give low values
[26] = locus YDR137W, strain rgp1, hits give low values
[27] = locus YDR159W, strain sac3, hits give low values
[28] = locus YDR297W, strain sur2, hits give low values
[29] = locus YDR334W, strain swr1, hits give low values
[30] = locus YDR335W, strain msn5, hits give low values
[31] = locus YDR392W, strain spt3, hits give low values
[32] = locus YEL003W, strain gim4, hits give low values
[33] = locus YEL037C, strain rad23, hits give low values
[34] = locus YEL061C, strain CIN8 (second series), hits give low values
[35] = locus YER015W, strain faa2, hits give low values
[36] = locus YER016W, strain bim1, hits give low values
[37] = locus YER111C, strain swi4, hits give low values
[38] = locus YER155C, strain BEM2 (second series), hits give low values
[39] = locus YFR010W, strain ubp6, hits give low values
[40] = locus YGL167C, strain pmr1, hits give low values
[41] = locus YGL173C, strain kem1, hits give low values
[42] = locus YGL227W, strain vid30, hits give low values
[43] = locus YGL240W, strain doc1, hits give low values
[44] = locus YGL253W, strain hxk2, hits give low values
[45] = locus YHR013C, strain ard1, hits give low values
[46] = locus YHR027C, strain rpn1, hits give low values
[47] = locus YHR142W, strain chs7, hits give low values
[48] = locus YJL092W, strain hpr5, hits give low values
[49] = locus YJL095W, strain BCK1 (second series), hits give low values
[50] = locus YJL115W, strain asf1, hits give low values
[51] = locus YJL129C, strain trk1, hits give low values
[52] = locus YJL154C, strain vps35, hits give low values
[53] = locus YJL164C, strain tpk1, hits give low values
[54] = locus YJL166W, strain qcr8, hits give low values
[55] = locus YJL187C, strain SWE1, hits give low values
[56] = locus YKL160W, strain elf1, hits give low values
[57] = locus YKR026C, strain gcn3, hits give low values
[58] = locus YKR091W, strain srl3, hits give low values
[59] = locus YLL001W, strain dnm1, hits give low values
[60] = locus YLL026W, hits give low values
[61] = locus YLL041C, strain sdh2, hits give low values
[62] = locus YLR027C, strain aat2, hits give low values
[63] = locus YLR221C, strain rsa3, hits give low values
[64] = locus YLR258W, strain gsy2, hits give low values
[65] = locus YLR262C, strain YPT6 (second series), hits give low values
[66] = locus YLR320W, strain mms22, hits give low values
[67] = locus YLR342W, strain FKS1, hits give low values
[68] = locus YLR357W, strain rsc2, hits give low values
[69] = locus YLR370C, strain arc18, hits give low values
[70] = locus YLR384C, strain iki3, hits give low values
[71] = locus YML120C, strain ndi1, hits give low values
[72] = locus YMR058W, strain fet3, hits give low values
[73] = locus YMR125W, strain sto1, hits give low values
[74] = locus YMR129W, hits give low values
[75] = locus YMR205C, strain PFK2, hits give low values
[76] = locus YMR231W, strain pep5, hits give low values
[77] = locus YNL071W, strain lat1, hits give low values
[78] = locus YNL209W, strain ssb2, hits give low values
[79] = locus YNL248C, strain rpa49, hits give low values
[80] = locus YNL322C, strain KRE1 (second series), hits give low values
[81] = locus YNR049C, strain mso1, hits give low values
[82] = locus YOR001W, strain rrp6, hits give low values
[83] = locus YOR070C, strain gyp1, hits give low values
[84] = locus YOR080W, strain dia2, hits give low values
[85] = locus YOR083W, strain WHI5, hits give low values
[86] = locus YOR106W, strain vam3, hits give low values
[87] = locus YOR265W, strain rbl2, hits give low values
[88] = locus YOR270C, strain vph1, hits give low values
[89] = locus YOR290C, strain snf2, hits give low values
[90] = locus YPL051W, strain arl3, hits give low values
[91] = locus YPL078C, strain atp4, hits give low values
[92] = locus YPL106C, strain sse1, hits give low values
[93] = locus YPL240C, strain hsp82, hits give low values

CCCCC[C@H](CC(=O)O)C(=O)O
normalized growth [1]: 1.04 | normalized growth [2]: 1.03 | normalized growth [3]: 1.04 | normalized growth [4]: 1.03 | normalized growth [5]: 0.945 | normalized growth [6]: 0.989 | normalized growth [7]: 1.05 | normalized growth [8]: 1.02

CCCCCCCCCCCCCCCCC(C(=O)O)C(O)(CC(=O)O)C(=O)O (centres undefined)
normalized growth [1]: 0.501 (active) | normalized growth [2]: 0.804 (active) | normalized growth [3]: 0.581 (active) | normalized growth [4]: 0.566 (active) | normalized growth [5]: 0.48 (active) | normalized growth [6]: 0.648 (active) | normalized growth [7]: 0.836 (active) | normalized growth [8]: 0.863

CCCCCC(O)CCCC(=O)O (centres undefined)
normalized growth (locus YAL040C, strain CLN3, hits give low values): 1.02 | normalized growth (locus YCL061C, strain MRC1 (second series), hits give low values): 1.01 | normalized growth (locus YDR363W, strain ESC2, hits give low values): 1.01 | normalized growth (locus YER002W, strain NOP16, hits give low values): 1.03 | normalized growth (locus YJR075W, strain HOC1, hits give low values): 1.02 | normalized growth (locus YNL175C, strain NOP13, hits give low values): 1.02 | normalized growth (locus YNL197C, strain WHI3, hits give low values): 1.05 | normalized growth (locus YNL224C, strain SQS1, hits give low values): 0.991 | normalized growth (locus YOR083W, strain WHI5 (second series), hits give low values): 1.06

CCCCCCCCCCCCCCC(C(=O)O)C(O)(CC(=O)OC)C(=O)O (centres undefined)
normalized growth [9]: 1.04 | normalized growth [10]: 0.997 | normalized growth [11]: 1 | normalized growth [12]: 0.97 | normalized growth [13]: 0.955 | normalized growth [14]: 0.967 | normalized growth [15]: 0.999 | normalized growth [16]: 0.986 | normalized growth [17]: 0.988 | normalized growth [18]: 1 | normalized growth [19]: 1.01 | normalized growth (locus YCL061C, strain MRC1, hits give low values): 0.986 | normalized growth [20]: 1.02 | normalized growth [21]: 1.02 | normalized growth [22]: 0.987 | normalized growth [23]: 0.985 | normalized growth [24]: 1.02 | normalized growth [25]: 1.07 | normalized growth [26]: 0.999 | normalized growth [27]: 0.996 | normalized growth (locus YDR195W, strain ref2): 1.03 | normalized growth [28]: 0.994 | normalized growth [29]: 1.01 | normalized growth [30]: 0.977 | normalized growth [31]: 0.857 | normalized growth [32]: 0.98 | normalized growth [33]: 1 | normalized growth [34]: 1.01 | normalized growth [35]: 1 | normalized growth [36]: 1 | normalized growth [37]: 0.964 | normalized growth [38]: 0.981 | normalized growth [39]: 1.08 | normalized growth [40]: 0.981 | normalized growth [41]: 0.958 | normalized growth [42]: 1 | normalized growth [43]: 0.987 | normalized growth [44]: 0.966 | normalized growth [45]: 1.62 [resistant] (active) | normalized growth [46]: 0.994 | normalized growth [1]: 0.973 | normalized growth [2]: 1 | normalized growth [47]: 0.927 | normalized growth [48]: 1.01 | normalized growth [49]: 1 | normalized growth [3]: 0.952 | normalized growth [50]: 0.976 | normalized growth [51]: 0.869 (active) | normalized growth [52]: 1.01 | normalized growth [53]: 0.979 | normalized growth [54]: 0.976 | normalized growth [55]: 0.995 | normalized growth [4]: 0.898 | normalized growth [56]: 0.99 | normalized growth [57]: 0.999 | normalized growth [58]: 1.01 | normalized growth [59]: 0.992 | normalized growth [60]: 0.997 | normalized growth [61]: 1.01 | normalized growth [62]: 0.969 | normalized growth [5]: 1.02 | normalized growth [63]: 0.947 | normalized growth [64]: 1 | normalized growth [65]: 0.986 | normalized growth [66]: 0.996 | normalized growth [67]: 1 | normalized growth [68]: 0.926 | normalized growth [69]: 1.01 | normalized growth [70]: 1 | normalized growth [71]: 1.02 | normalized growth [72]: 0.9 (active) | normalized growth [73]: 1.01 | normalized growth [74]: 1.01 | normalized growth [75]: 1.04 | normalized growth [76]: 0.941 | normalized growth [77]: 1.02 | normalized growth [6]: 0.871 | normalized growth [78]: 1.01 | normalized growth [79]: 0.996 | normalized growth [80]: 1.02 | normalized growth [81]: 0.999 | normalized growth [82]: 0.981 | normalized growth [83]: 0.985 | normalized growth [84]: 0.994 | normalized growth [85]: 0.967 | normalized growth [86]: 0.982 | normalized growth [7]: 1.02 | normalized growth [87]: 1 | normalized growth [88]: 1.45 [resistant] (active) | normalized growth [89]: 1.04 | normalized growth [90]: 0.95 | normalized growth [91]: 0.996 | normalized growth [92]: 0.976 | normalized growth [93]: 1 | normalized growth [8]: 0.999

O=C(O)CC(O)(CC(=O)O)C(=O)O
normalized growth [9]: 1 | normalized growth [10]: 1.01 | normalized growth [11]: 1 | normalized growth [12]: 1.01 | normalized growth [13]: 1 | normalized growth [14]: 1.01 | normalized growth [15]: 1.01 | normalized growth [16]: 1.01 | normalized growth [17]: 1 | normalized growth [18]: 1.01 | normalized growth [19]: 0.997 | normalized growth [20]: 1.01 | normalized growth [21]: 1.02 | normalized growth [22]: 1.01 | normalized growth [23]: 1.01 | normalized growth [24]: 0.998 | normalized growth [25]: 1.03 | normalized growth [26]: 1 | normalized growth [27]: 1 | normalized growth (locus YDR195W, strain ref2): 1.05 | normalized growth [28]: 0.994 | normalized growth [29]: 1 | normalized growth [30]: 1.01 | normalized growth [31]: 0.966 | normalized growth [32]: 0.998 | normalized growth [33]: 1.01 | normalized growth [34]: 1 | normalized growth [35]: 1.02 | normalized growth [36]: 1.01 | normalized growth [37]: 1.01 | normalized growth [38]: 1.05 | normalized growth [39]: 1.02 | normalized growth [40]: 1.01 | normalized growth [41]: 0.999 | normalized growth [42]: 1.01 | normalized growth [43]: 1.02 | normalized growth [44]: 0.997 | normalized growth [45]: 1 | normalized growth [46]: 1.01 | normalized growth [1]: 0.979 | normalized growth [2]: 0.995 | normalized growth [47]: 0.993 | normalized growth [48]: 1.01 | normalized growth [49]: 1.02 | normalized growth [3]: 1.02 | normalized growth [50]: 1.03 | normalized growth [51]: 1.03 | normalized growth [52]: 1.01 | normalized growth [53]: 1 | normalized growth [54]: 1.03 | normalized growth [55]: 1.01 | normalized growth [4]: 0.953 | normalized growth [56]: 1.01 | normalized growth [57]: 1.01 | normalized growth [58]: 1.01 | normalized growth [59]: 1.01 | normalized growth [60]: 0.999 | normalized growth [61]: 1.01 | normalized growth [62]: 1 | normalized growth [5]: 1.02 | normalized growth [63]: 0.988 | normalized growth [64]: 1.01 | normalized growth [65]: 1.02 | normalized growth [66]: 0.998 | normalized growth [67]: 1.02 | normalized growth [68]: 1 | normalized growth [69]: 0.982 | normalized growth [70]: 1.01 | normalized growth [71]: 1.01 | normalized growth [72]: 1.01 | normalized growth [73]: 1.02 | normalized growth [74]: 1.01 | normalized growth [75]: 1.01 | normalized growth [76]: 1.01 | normalized growth [77]: 1 | normalized growth [6]: 0.98 | normalized growth [78]: 0.998 | normalized growth [79]: 1.01 | normalized growth [80]: 1 | normalized growth [81]: 1 | normalized growth [82]: 1.04 | normalized growth [83]: 1.01 | normalized growth [84]: 1.02 | normalized growth [85]: 1.02 | normalized growth [86]: 1.02 | normalized growth [7]: 0.985 | normalized growth [87]: 1.01 | normalized growth [88]: 0.988 | normalized growth [89]: 0.99 | normalized growth [90]: 1.01 | normalized growth [91]: 1.03 | normalized growth [92]: 1.01 | normalized growth [93]: 1 | normalized growth [8]: 0.968
